In PubChem BioAssay (EPA / NIEHS):
Several values for one entry are separate records, joined by “and”; a condition that tells them apart may be missing. Identical values can stand only once. Records with an inconclusive call do not appear. Activity calls are given as the source filed them. How the source made its calls: active means hit-call score of the fitted dose curve at least 0.9, where 1 is the maximum; inconclusive means response in the unintended direction; inactive means score below 0.9.

Tests used:
[1] = target: Cellular tumor antigen p53 (Homo sapiens) (UniProt P04637); assay: TOX21_p53_BLA_p3_ratio: Tox21 HCT-116 p53 Agonism Beta-lactamase Assay, Ratio, Phase 3 (AID 2283596)
Cellular tumor antigen p53 (Homo sapiens), sequence (P04637 whole entry, looked up): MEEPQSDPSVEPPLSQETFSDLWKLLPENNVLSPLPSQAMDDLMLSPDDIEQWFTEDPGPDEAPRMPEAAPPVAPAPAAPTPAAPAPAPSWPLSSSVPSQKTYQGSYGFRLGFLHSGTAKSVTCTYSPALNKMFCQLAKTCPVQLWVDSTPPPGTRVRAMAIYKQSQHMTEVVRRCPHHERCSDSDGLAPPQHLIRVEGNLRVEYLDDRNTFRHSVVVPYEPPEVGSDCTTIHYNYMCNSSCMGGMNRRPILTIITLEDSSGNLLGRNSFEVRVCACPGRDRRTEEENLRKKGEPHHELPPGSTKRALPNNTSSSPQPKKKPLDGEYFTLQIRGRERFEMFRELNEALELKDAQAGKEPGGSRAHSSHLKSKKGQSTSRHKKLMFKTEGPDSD
Method in brief: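 HCT116 p53-bla cells (4000/well) given compound in DMSO (217-fold dilution) after 5 h, incubated 16 h at 37C. CCF4-AM substrate 2 h at room temperature; 460/530 nm emission ratio, gain fitted against DMSO.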

[2] = TOX21_p53_BLA_p4_viability: Viability Assessment in the Tox21 HCT-116 p53 Agonism Beta-lactamase Assay, Phase 4 (AID 2283597);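 further: hits lower the luminescence signal meaning cytotoxicity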
Method in brief: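 HCT-116 p53-bla cells, 4000/well, dosed after 5 h attachment and incubated 16 h at 37 °C, 5% CO2. Viability from CellTiter-Glo ATP luminescence after 30 min at room temperature, taken after the beta-lactamase read; loss of signal indicates cytotoxicity.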

[3] = TOX21_p53_BLA_p5_viability: Viability Assessment in the Tox21 HCT-116 p53 Agonism Beta-lactamase Assay, Phase 5 (AID 2283600)
Method in brief: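 HCT-116 p53 beta-lactamase reporter cells, 4000/well, were exposed to compound (pin transfer, 217-fold dilution) for 16 hours at 37C. Cellular ATP was read by CellTiter-Glo luminescence after 30 min at room temperature.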

[4] = target: Cellular tumor antigen p53 (Homo sapiens) (UniProt P04637); assay: TOX21_p53_BLA_p4_ratio: Tox21 HCT-116 p53 Agonism Beta-lactamase Assay, Ratio, Phase 4 (AID 2283601)
Method in brief: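 HCT116 cells carrying an inducible beta-lactamase reporter were plated at 4000 cells/well, rested 5 h, then exposed to compounds in DMSO (217-fold dilution) for 16 h at 37C. CCF4-AM substrate was loaded 2 h at room temperature; 460/530 nm emission ratio scored gain-of-signal versus DMSO.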

[5] = Tanguay_ZF_120hpf_YSE_legacy: (Legacy) Oregon State University Tanguay Lab 120 Hour Post-fertilization zebrafish Assay for Yolk Sac Edema (AID 2283634);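 on AC50: actives raise the incidence of yolk sac edema above the DMSO baseline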
Method in brief: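 Dechorionated Tropical 5D wild-type zebrafish embryos were exposed statically, one per well, from 6 to 120 hpf at 28C in 0.64% DMSO. Yolk sac edema was scored present/absent by brightfield at 120 hpf, and dead embryos were excluded.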

[6] = Tanguay_ZF_120hpf_AXIS_legacy: (Legacy) Oregon State University Tanguay Lab 120 Hour Post-fertilization zebrafish Assay for Body Axis Malformation (AID 2283635);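 on AC50: potency for an increased fraction of larvae scored with body axis malformation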
Method in brief: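 Dechorionated wild-type Tropical 5D zebrafish embryos, one per well, statically exposed from 6 hpf to 120 hpf at 28C in 0.64% DMSO final. Body axis malformation scored present/absent by brightfield microscopy at 120 hpf; dead embryos excluded.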

[7] = Tanguay_ZF_120hpf_EYE_legacy: (Legacy) Oregon State University Tanguay Lab 120 Hour Post-fertilization zebrafish Assay for Eye Malformation (AID 2283636);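 further: binary presence or absence of eye malformation scored by brightfield in 120 hpf larvae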
Method in brief: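 Dechorionated wild-type Tropical 5D zebrafish embryos were exposed statically from 6 hpf, one per well, to 120 hpf at 28C in sealed, foil-covered plates with 0.64% DMSO. Eye malformation was scored present/absent by brightfield microscopy against DMSO controls.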

[8] = Tanguay_ZF_120hpf_SNOU_legacy: (Legacy) Oregon State University Tanguay Lab 120 Hour Post-fertilization zebrafish Assay for Snout Malformation (AID 2283637)
Method in brief: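 Tropical 5D wild-type zebrafish embryos, dechorionated with pronase at 4 hpf, were exposed singly from 6 hpf to 120 hpf statically at 28C in 0.64% DMSO. Snout malformation was scored present/absent by brightfield microscopy, fitted against DMSO.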

[9] = Tanguay_ZF_120hpf_JAW_legacy: (Legacy) Oregon State University Tanguay Lab 120 Hour Post-fertilization zebrafish Assay for Jaw Malformation (AID 2283638);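 on AC50: active means more embryos with jaw malformation than DMSO controls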
Method in brief: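 Dechorionated Tropical 5D wild-type zebrafish embryos, one per well, exposed statically from 6 hpf to 120 hpf at 28C in 0.64% DMSO. Jaw malformation was scored by brightfield microscopy as present or absent. It was not scored in dead embryos.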

[10] = Tanguay_ZF_120hpf_OTIC_legacy: (Legacy) Oregon State University Tanguay Lab 120 Hour Post-fertilization zebrafish Assay for Otic Vesicle Malformation (AID 2283639)
Method in brief: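 Otic vesicle malformation is read as a yes/no morphology call at 120 hpf. Exposure is static at 28C with 0.64% (vol/vol) DMSO; embryos that die are excluded from non-mortality endpoints.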

[11] = Tanguay_ZF_120hpf_PE_legacy: (Legacy) Oregon State University Tanguay Lab 120 Hour Post-fertilization zebrafish Assay for Pericardial Edema (AID 2283640);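 on AC50: potency for increased incidence of pericardial edema versus DMSO baseline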
Method in brief: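 Tropical 5D wild-type zebrafish embryos were statically exposed until 120 hpf at 28C, with 0.64% DMSO final. Pericardial edema was scored by brightfield as present or absent; endpoints were not scored in dead embryos.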

[12] = Tanguay_ZF_120hpf_BRAI_legacy: (Legacy) Oregon State University Tanguay Lab 120 Hour Post-fertilization zebrafish Assay for Brain Malformation (AID 2283641)
Method in brief: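 Tropical 5D wild-type zebrafish embryos exposed statically until 120 hpf at 28C, 0.64% DMSO final, sealed and dark. Brain malformation scored present/absent by brightfield at 120 hpf; dead embryos excluded. Trimethyltin chloride 5uM positive control.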

[13] = Tanguay_ZF_120hpf_SOMI_legacy: (Legacy) Oregon State University Tanguay Lab 120 Hour Post-fertilization zebrafish Assay for Somite Malformation (AID 2283647)
Method in brief: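 Dechorionated Tropical 5D wild-type zebrafish embryos, one per well from 6 hpf, statically exposed at 28C to 120 hpf in 0.64% DMSO; somite malformation scored present/absent by brightfield; trimethyltin 5 uM positive control; dead embryos not scored.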

[14] = Tanguay_ZF_120hpf_PFIN_legacy: (Legacy) Oregon State University Tanguay Lab 120 Hour Post-fertilization zebrafish Assay for Pectoral Fin Malformation (AID 2283648);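 further: each larva judged yes or no for fin defect by brightfield with dead larvae skipped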
Method in brief: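 Tropical 5D wild-type embryos, dechorionated with pronase at 4 hpf, were placed singly in wells at 6 hpf and statically exposed until 120 hpf at 28C, sealed and dark, with 0.64% (vol/vol) final DMSO; pectoral fin malformation scored present/absent.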

[15] = Tanguay_ZF_120hpf_PIG_legacy: (Legacy) Oregon State University Tanguay Lab 120 Hour Post-fertilization zebrafish Assay for Pigmentation Malformation (AID 2283650)
Method in brief: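 Tropical 5D wild-type zebrafish embryos, dechorionated with pronase at 4 hpf, were exposed singly from 6 hpf to 120 hpf statically at 28C in sealed, dark plates with 0.64% DMSO; pigmentation scored present/absent by brightfield microscopy, fitted against DMSO.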

[16] = Tanguay_ZF_120hpf_CIRC_legacy: (Legacy) Oregon State University Tanguay Lab 120 Hour Post-fertilization zebrafish Assay for Circulatory Malformation (AID 2283651)
Method in brief: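 Using wild-type Tropical 5D zebrafish, we exposed dechorionated embryos from 6 to 120 hpf in embryo medium with 0.64% DMSO. Circulatory defects were scored as present or absent; 5uM trimethyltin chloride served as positive control.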

[17] = target: Cellular tumor antigen p53 (Homo sapiens) (UniProt P04637); assay: TOX21_p53_BLA_p5_ratio: Tox21 HCT-116 p53 Agonism Beta-lactamase Assay, Ratio, Phase 5 (AID 2283599)
Method in brief: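 HCT-116 cells carrying a p53-inducible beta-lactamase reporter were seeded at 4000 cells/well and dosed after 5 h with compound in DMSO (217-fold dilution). After 16 h at 37C, CCF4-AM substrate was added for 2 h, and the 460/530 nm emission ratio was scored as gain-of-signal versus DMSO.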

[18] = Tanguay_ZF_120hpf_MORT_legacy: (Legacy) Oregon State University Tanguay Lab 120 Hour Post-fertilization zebrafish Assay for Mortality (AID 2283633)
Method in brief: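 Dechorionated Tropical 5D wild-type zebrafish embryos, one per well from 6 hpf, static exposure in 0.64% DMSO at 28C until 120 hpf. Mortality scored as binary by brightfield microscopy at 24 and 120 hpf.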

[19] = Tanguay_ZF_120hpf_CFIN_legacy: (Legacy) Oregon State University Tanguay Lab 120 Hour Post-fertilization zebrafish Assay for Caudal Fin Malformation (AID 2283649)
Method in brief: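 Dechorionated Tropical 5D wild-type embryos, one per well from 6 hpf, static exposure to 120 hpf at 28C in 0.64% DMSO. Caudal fin malformation scored by brightfield as present/absent; not scored in dead embryos.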

Structure (SMILES): CCc1nn(C)c(C(=O)NCc2ccc(C(C)(C)C)cc2)c1Cl
- outcome [1]: inactive
- AC50 [2]: 46.1 µM (active)
- AC50 [3]: 46.1 µM (active)
- AC50 [4]: 76.6 µM (active)
- AC50 [5]: 6 µM (active)
- outcome [6]: inactive
- outcome [7]: inactive
- AC50 [8]: 6.18 µM (active)
- AC50 [9]: 4.39 µM (active)
- outcome [10]: inactive
- AC50 [11]: 5.67 µM (active)
- outcome [12]: inactive
- outcome [13]: inactive
- outcome [14]: inactive
- outcome [15]: inactive
- outcome [16]: inactive

Structure (SMILES): O=C(O)c1nc(Cl)ccc1Cl
- outcome [1]: inactive
- outcome [2]: inactive
- outcome [17]: inactive
- outcome [3]: inactive
- outcome [18]: inactive
- outcome [5]: inactive
- outcome [6]: inactive
- outcome [7]: inactive
- outcome [8]: inactive
- outcome [9]: inactive
- outcome [10]: inactive
- outcome [11]: inactive
- outcome [12]: inactive
- outcome [13]: inactive
- outcome [14]: inactive
- outcome [15]: inactive
- outcome [16]: inactive

Structure (SMILES): CS/C(C)=N/OC(=O)N(C)SN(C)C(=O)O/N=C(\C)SC
- outcome [1]: inactive
- outcome [17]: inactive
- outcome [3]: inactive
- outcome [4]: inactive
- outcome [5]: inactive
- AC50 [6]: 24.4 µM (active)
- outcome [7]: inactive
- outcome [8]: inactive
- outcome [9]: inactive
- outcome [10]: inactive
- outcome [11]: inactive
- outcome [12]: inactive
- outcome [19]: inactive
- outcome [15]: inactive

Structure (SMILES): CCCCNC(=O)n1c(NC(=O)OC)nc2ccccc21
- AC50 [1]: 15.9 µM (active) and 15.4 µM (active)
- outcome [2]: inactive
- AC50 [17]: 20.5 µM (active) and 12.3 µM (active)
- AC50 [4]: 11.9 µM (active) and 9.73 µM (active)
- outcome [18]: inactive
- AC50 [5]: 52.3 µM (active)
- outcome [6]: inactive
- AC50 [7]: 72.8 µM (active)
- AC50 [8]: 56.7 µM (active)
- AC50 [9]: 59.2 µM (active)
- outcome [10]: inactive
- outcome [11]: inactive
- outcome [13]: inactive
- outcome [14]: inactive
- AC50 [15]: 27.9 µM (active)
- outcome [16]: inactive

Structure (SMILES): CNC(=S)S
- outcome [1]: inactive
- outcome [2]: inactive
- outcome [17]: inactive
- outcome [4]: inactive
- outcome [5]: inactive
- outcome [6]: inactive
- outcome [7]: inactive
- outcome [8]: inactive
- outcome [9]: inactive
- outcome [10]: inactive
- outcome [11]: inactive
- outcome [12]: inactive
- outcome [13]: inactive
- outcome [14]: inactive
- outcome [15]: inactive

Structure (SMILES): CCOP(=S)(OCC)SCn1c(=O)oc2cc(Cl)ccc21
- outcome [1]: inactive
- outcome [2]: inactive
- outcome [17]: inactive
- outcome [3]: inactive
- outcome [4]: inactive
- outcome [5]: inactive
- outcome [6]: inactive
- outcome [7]: inactive
- outcome [8]: inactive
- outcome [10]: inactive
- outcome [12]: inactive
- outcome [13]: inactive
- outcome [14]: inactive
- outcome [15]: inactive
- outcome [16]: inactive
